Drawing on the supplement of paper PMC8699584, this text covers cell viability for 48 compounds.

Where “and” joins values, the source holds several entries; their conditions need not be identical. Identical values can stand only once. Counter-ions that a name gives are not always drawn. ± gives the standard deviation of the averaged measurements.

A word on the cell viability: it is a read-out of living cells in per cent, often relative to untreated cells.

One assay deals with Molm13. Description: cell viability relative to DMSO control (bortezomib = 0%); higher = less growth inhibition. To be noted: 10 nM; 72 h. In short, it runs like this: (§1)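 FLT3-ITD+ acute myeloid leukemia cells were dispensed onto a library of 679 approved and investigational compounds in 384-well plates, at 1000 cells per well in 50 µL and a single 10 nM dose, for 72 h. The screen was run in duplicate. Cell viability was read by CellTiter-Glo luminescence on an EnVision reader. Values were converted to percentages by per-plate linear regression between DMSO-treated cells (100%) and positive-control-treated cells (0%).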

Another assay has as its system Mv4-11. The assay is described as above. To be noted: 10 nM; 72 h. In short, it runs like this: as §1

In the case of `COc1ccc(COc2ccc(Cc3cnc(N)nc3N)cc2OC)cc1`, the cell viability is 110 ± 17% with Molm13 and 123 ± 11% in the assay with Mv4-11.
As to `COc1cc(Nc2ncc(F)c(Nc3ccc4c(n3)N(COP(=O)(O)O)C(=O)C(C)(C)O4)n2)cc(OC)c1OC` [R788 (Fostamatinib) Disodium], the results for the cell viability with Molm13 and in the assay on Mv4-11 were 92 ± 3.9% and 96.4 ± 10%, respectively.
In the same order, the values of `CN(C)Cc1cccc(N/C(=C2\C(=O)Nc3cc(C(N)=O)ccc32)c2ccccc2)c1` are 114 ± 4.6% and 134 ± 3.4%.
In the same order, the values of `COC1=CC(=O)c2ccccc2C1=O` [2-Methoxy-1,4-naphthoquinone] are 94.66 ± 0.11% and 98.6 ± 9.1%.
For `CC(C)(C)c1cc(NC(=O)Nc2ccc(-c3cn4c(n3)sc3cc(OCCN5CCOCC5)ccc34)cc2)no1` [Quizartinib (AC220)], in that order: 9.37 ± 9.1% and 3.71 ± 2.9%.
As to `Cc1ccc(C(=O)N(CCCN)[C@@H](c2nc3cc(Cl)ccc3c(=O)n2Cc2ccccc2)C(C)C)cc1`, the cell viability in the assay with Molm13 was 2.83 ± 14%; in the assay with Mv4-11, 6.27 ± 10%.
Turning to `C[C@@H](Oc1cc(-c2cnn(C3CCNCC3)c2)cnc1N)c1c(Cl)ccc(F)c1Cl`, the cell viability worked out at 107 ± 16% with Molm13 and 100 ± 20% with Mv4-11.
For `COc1cc(-c2cc(-c3cccc(O)c3)cnc2N)cc(OC)c1OC`, in that order: 99.8 ± 14% and 106 ± 6.8%.
For `CC(C)[C@H](CO)Nc1nc(Nc2cccc(Cl)c2)c2ncn(C(C)C)c2n1` [Purvalanol A], in that order: 102 ± 7.3% and 106 ± 12%.
As for `O=c1c(O)c(-c2cc(O)c(O)c(O)c2)oc2cc(O)cc(O)c12` [Myricetin], the cell viability was 106 ± 20% in the assay with Molm13 and 114 ± 17% in the assay on Mv4-11.
In the same order, the values of `O=c1ccc2ccc(O)c(O)c2o1` [Daphnetin] are 100 ± 4.2% and 109 ± 12%.
For `Oc1cc(O)cc(/C=C/c2ccc(O)c(O)c2)c1` [Piceatannol], in that order: 101 ± 6.1% and 108 ± 11%.
Turning to `Cc1cc(O)c2c(c1)C(=O)c1cccc(O)c1C2=O` [Chrysophanic Acid], the cell viability came to 93.1 ± 1.7% in the assay with Molm13 and 108 ± 12% in the assay with Mv4-11.
In the same order, the values of `CNC(=O)c1cc(Oc2ccc(NC(=O)Nc3ccc(Cl)c(C(F)(F)F)c3)cc2)ccn1` [Sorafenib tosylate] are 63.1 ± 6.6% and 69.2 ± 10%.
For `CC(C)(C)c1ccc(S(=O)(=O)/C=C/C#N)cc1`, in that order: 108 ± 16% and 98.9 ± 4.4%.
As to `CC(C)(C#N)c1ccc(N2C(=O)OCc3cnc4ccc(-c5cnc6ccccc6c5)cc4c32)cc1`, the cell viability in the assay with Molm13 came to 93.6 ± 11%; with Mv4-11, 102 ± 9.2%.
With `C[S+]([O-])c1ccc(-c2nc(-c3ccc(F)cc3)c(-c3ccncc3)[nH]2)cc1` (stereo unspecified), the cell viability is 104% and 108% and 110% in the assay on Molm13; 110% and 114% and 112% in the assay with Mv4-11.
Consider `COc1cc(-c2cc(-c3ccc(N4CCNCC4)cc3)cnc2C)cc(OC)c1OC`, for which the cell viability in the assay with Molm13 is 111 ± 5.7%; with Mv4-11, 107 ± 3.6%.
In the case of `CCCS(=O)(=O)Nc1ccc(F)c(C(=O)c2c[nH]c3ncc(-c4ccc(Cl)cc4)cc23)c1F` [Vemurafenib (PLX4032, RG7204)], the cell viability with Molm13 was 101 ± 7%; with Mv4-11, 105 ± 1.1%.
For `O=c1cc(-c2cccc3c2Sc2ccccc2S3)oc(N2CCOCC2)c1`, in that order: 104 ± 4.7% and 103 ± 28%.
In the same order, the values of `Cc1cn(-c2cc(NC(=O)c3ccc(C)c(Nc4nccc(-c5cnccn5)n4)c3)cc(C(F)(F)F)c2)cn1` [Radotinib] are 100 ± 2.6% and 107 ± 13%.
For `Cc1cc(Nc2ncc(Cl)c(Nc3ccccc3S(=O)(=O)C(C)C)n2)c(OC(C)C)cc1C1CCNCC1` [LDK378(Ceritinib)], in that order: 110 ± 4.9% and 103.8 ± 0.72%.
As to `Nc1ncnc2c1c(I)cn2[C@@H]1O[C@H](CO)[C@@H](O)[C@H]1O` [5-Iodotubercidin], the cell viability amounted to 92.65 ± 0.91% in the assay with Molm13 and 87.1 ± 4.9% in the assay with Mv4-11.
On to `Nc1ccc(C(=O)Nc2cccc(-c3nc(N4CCOCC4)c4oc5ncccc5c4n3)c2)cn1`, for which the cell viability was 104% and 101% with Molm13; 106% and 108% in the assay with Mv4-11.
With `Cn1sc(=O)n(Cc2ccccc2)c1=O`, the cell viability in the assay on Molm13 came out at 90.9 ± 6.1%; in the assay on Mv4-11, 108 ± 21%.
Turning to `CC(C)N(CCC(=O)c1ccc2ccccc2c1)Cc1ccccc1`, the cell viability amounted to 96.8 ± 7% in the assay on Molm13 and 111 ± 1.4% in the assay on Mv4-11.
In the same order, the values of `C[C@@H]1COCCN1c1cc(C2([S@](C)(=N)=O)CC2)nc(-c2cc[nH]c3nccc2-3)n1` are 114 ± 7.9% and 115 ± 3.4%.
For `CN(C)C(=O)c1cc2cnc(Nc3ccc(N4CCNCC4)cn3)nc2n1C1CCCC1`, in that order: 113 ± 12% and 113 ± 12%.
In the same order, the values of `Cc1cn(-c2cc(NC(=O)c3ccc(C)c(Nc4nccc(-c5cccnc5)n4)c3)cc(C(F)(F)F)c2)cn1` [Nilotinib (AMN-107)] are 108 ± 9% and 112 ± 16%.
On to `CN1CCN(c2ccc(C(=O)Nc3n[nH]c4ccc(Cc5cc(F)cc(F)c5)cc34)c(NC3CCOCC3)c2)CC1` [Entrectinib], for which the cell viability is 87.5 ± 7% in the assay with Molm13 and 104 ± 24% with Mv4-11.
In the same order, the values of `NCCCNc1ccc(Nc2nccc(Nc3cc(C4CC4)[nH]n3)n2)cc1` are 94.71 ± 0.31% and 110 ± 7.2%.
For `Cc1[nH]c(/C=C2\C(=O)Nc3ccccc32)c(C)c1CCC(=O)O` [TSU-68 (SU6668, Orantinib)], in that order: 93.8 ± 2.3% and 122 ± 14%.
As for `O=C(Nc1cc(Oc2cc(F)c(NC(=O)C3(C(=O)Nc4ccc(F)cc4)CC3)cc2F)ccn1)C1CC1` [Altiratinib(DCC2701)], the cell viability with Molm13 amounted to 106 ± 12%; in the assay on Mv4-11, 120 ± 8.4%.
In the same order, the values of `COc1cc2/c(=N/c3ccc(Br)cc3F)nc[nH]c2cc1OCC1CCN(C)CC1` [Vandetanib (ZD6474)] are 116 ± 22% and 117 ± 41%.
Regarding `CCOc1cn(-c2ccc(F)cc2C)nc1C(=O)Nc1ccc(Oc2ccnc3cc(OC)c(OC)cc23)c(F)c1`, the cell viability came to 112 ± 20% with Molm13 and 109 ± 2.8% in the assay on Mv4-11.
For `O=C1NC(=O)/C(=C\c2ccc3nccnc3c2)S1`, in that order: 116 ± 13% and 104 ± 13%.
In the same order, the values of `Oc1ccc(Nc2nc(-c3ccc(Cl)cc3)cs2)cc1` [Sphingosine Kinase Inhibitor 2] are 101 ± 17% and 108 ± 7.4%.
For `O=C(Nc1cccc(Nc2ncc(Br)c(NCCc3cnc[nH]3)n2)c1)N1CCCC1`, in that order: 73 ± 3.7% and 81.16 ± 0.49%.
`O=Nc1c(-c2c(O)[nH]c3ccccc23)[nH]c2ccccc12` [Indirubin-3'-monoxime]: the cell viability in the assay with Molm13 worked out at 88 ± 13%; with Mv4-11, 80.7 ± 4.5%.
For `CC[C@@H]1C(=O)N(C)c2cnc(Nc3ccc(C(=O)N[C@H]4CC[C@H](N5CCN(CC6CC6)CC5)CC4)cc3OC)nc2N1C(C)C` [Volasertib (BI 6727)], in that order: 104.1 ± 0.8% and 117 ± 15%.
`CN(C)C[C@@H]1CCn2cc(c3ccccc32)C2=C(C(=O)NC2=O)c2cn(c3ccccc23)CCO1` [Ruboxistaurin hydrochloride]: the cell viability in the assay with Molm13 was found to be 90 ± 7.3%; in the assay on Mv4-11, 101 ± 10%.
For `CC[C@H](CO)Nc1nc(NCc2ccccc2)c2ncn(C(C)C)c2n1` [(R)-Roscovitine], in that order: 105 ± 9.1% and 103 ± 15%.
For `N#Cc1c(NC(=O)c2cccc3ccccc23)sc2c1CCCC2`, in that order: 102 ± 21% and 114 ± 4.2%.
For `Cn1cc(-c2ccc3ncc(Cc4ccc5ncccc5c4)n3n2)cn1`, in that order: 100 ± 16% and 119 ± 16%.
Take `O=c1cc(N2CCOCC2)oc2c1ccc1ccccc12`: the cell viability was 98.1% and 100% in the assay on Molm13; 103% and 110% in the assay on Mv4-11.
`COc1cc(N2CCOCC2)ccc1Nc1ncc(Cl)c(Nc2ccccc2NS(C)(=O)=O)n1`: the results for the cell viability with Molm13 and in the assay on Mv4-11 were 108 ± 10% and 111 ± 24%, respectively.
For `O=[N+]([O-])c1ccc(-c2nc(-c3ccc(F)cc3)c(-c3ccncc3)[nH]2)cc1`, in that order: 99.9 ± 5.5% and 101 ± 5.5%.
For `CCCCC/C=C\C/C=C\C/C=C\C/C=C\CCCC(=O)NC[C@]1(C)CCC[C@]2(C)c3ccc(C(C)C)cc3CC[C@@H]12` [Arachidonic Acid Leelamide], in that order: 105 ± 17% and 112 ± 1.2%.
